Compound activity as filed in PubChem.
Only some compounds are listed: those with a hit (about 21% of all), similar ones and a draw of the others.
RORgamma inh = qHTS for inhibitors of ROR gamma transcriptional activity; Drosophila S2 Gal4-RORgamma UAS-luciferase reporter, 20 h; hit rate 5.4% among 310,000; Potency, µM (top dose mostly 53.6 µM), for the others: top-dose activity change, negative = inhibition, usual class: inhibitors; also: potency is read from the fitted curve at half-maximal effect; nearly all actives have a fitted effect of over 60% in size
Target sequence (P51450 whole entry, looked up, the tested form may be a part): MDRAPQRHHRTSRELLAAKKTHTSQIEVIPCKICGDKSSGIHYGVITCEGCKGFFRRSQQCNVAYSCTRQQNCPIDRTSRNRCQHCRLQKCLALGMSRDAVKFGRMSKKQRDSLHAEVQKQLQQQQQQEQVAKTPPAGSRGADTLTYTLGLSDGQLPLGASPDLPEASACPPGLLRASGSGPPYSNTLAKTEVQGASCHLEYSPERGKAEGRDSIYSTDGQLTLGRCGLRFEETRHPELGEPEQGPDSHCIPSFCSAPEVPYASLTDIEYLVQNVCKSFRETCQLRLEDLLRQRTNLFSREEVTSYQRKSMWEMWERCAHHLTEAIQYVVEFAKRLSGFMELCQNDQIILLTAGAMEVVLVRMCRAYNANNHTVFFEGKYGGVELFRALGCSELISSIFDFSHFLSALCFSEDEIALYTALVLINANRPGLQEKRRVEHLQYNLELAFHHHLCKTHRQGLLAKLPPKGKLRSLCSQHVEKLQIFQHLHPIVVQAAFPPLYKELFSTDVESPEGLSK
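Luciferase reporter read in Schneider cells carrying Gal4-RORγ (mouse) and UAS-Photinus luciferase; cells given compound 1 h before 700 uM copper sulfate induction, then incubated 20 h at ambient temperature.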
Gal4-VP16 FLuc = VP16 counterscreen qHTS for inhibitors of ROR gamma transcriptional activity; Potency, µM (titrated, usually from 53.6 µM), for the others: at the highest dose activity, negative = inhibition, most hits filed as inhibitors; hit rate 3.5% among 310,000; Drosophila S2 Gal4-VP16 UAS-luciferase, luminescence, 20 h;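 also: Gal4-VP16 expression switched on by copper sulfate through the metallothionein promoter; potency is read from the fitted curve at half-maximal effect; nearly all actives have a fitted effect of over 50% in size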
IL1B secr inh = qHTS for Inhibitors of Inflammasome Signaling: IL-1-beta AlphaLISA Primary Screen. THP-1 LPS/ATP IL-1B secretion, AlphaLISA, 16 h; active compounds read low. hit rate 4.7% among 360,000. activity change, % at 57.5 µM; in the data active = activity change below about -50%; inconclusive = mostly about -30% to -49%
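THP-1 cells pretreated 1 hr with compounds (up to 57.5 uM final), then stimulated with LPS (250 ng/mL final) plus ATP (1.25 mM final); secreted IL-1B measured by AlphaLISA after 16 hr, decreased signal indicating inhibition.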
ELG1 DNA repair = qHTS screen for small molecules that inhibit ELG1-dependent DNA repair in human embryonic kidney (HEK293T) cells expressing luciferase-tagged ELG1 | HEK293T ELG1-luciferase reporter, luminescence, 16 h; DNA damage induced by 5-fluorouridine | Potency, µM (series often up to 46.1 µM), for the others: top-dose activity change, negative = inhibition, most hits filed as inhibitors | hit rate 2.3% among 330,000 | AID 504467, 2011; also: potency is read from the fitted curve at half-maximal effect; nearly all actives have a fitted effect of over 55% in size
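Overnight (16 hr) co-exposure of 2,000 cells/well to 5-fluorouridine and compound at 37 °C preceded detection. Luciferase was quantified via ONE-Glo luminescence; loss of signal denotes inhibition.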
DT40 TDP1 no CPT = qHTS for Inhibitors of human tyrosyl-DNA phosphodiesterase 1 (TDP1): qHTS in cells in absence of CPT. AID 686978, 2013. Potency, µM (top dose mostly 46.2 µM), for the others: at the highest dose activity change, negative = growth inhibition, most hits filed as inhibitors. DT40 Tdp1-/- hTDP1 cells, no CPT, ATP luminescence, 48 h. hit rate 15% among 420,000; also: potency is read from the fitted curve at half-maximal effect; nearly all actives have a fitted effect of over 55% in size
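Readout: luminescence from CellTiter-Glo after 30 min in the dark at RT. Cells: DT40 Tdp1-/- with stable hTDP1, 400/well. Exposure: compounds alone, ≥48 hr, 37 °C.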
TDP1 cell CPT = qHTS for Inhibitors of human tyrosyl-DNA phosphodiesterase 1 (TDP1): qHTS in cells in presence of CPT. chicken DT40 Tdp1-/-;hTDP1 cells + 20 nM CPT, ATP luminescence, 48 h. Potency, µM (doses to about 46.2 µM), inactives show top-dose activity change, negative = growth inhibition, usual class: inhibitors. hit rate 12% among 420,000; also: potency is read from the fitted curve at half-maximal effect; nearly all actives have a fitted effect of over 55% in size
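Chicken DT40 Tdp1-/- cells stably complemented with human TDP1 were seeded at 400 cells/well in medium containing 20 nM camptothecin, exposed to pin-transferred compounds, and grown at 37 °C for at least 48 hr. Viability was read as ATP luminescence.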
Numbers without * were called inactive; u = inconclusive; x = not tested or not shown; [ ] = dose if it differs, or a comment. Unless noted, calls follow the shape of the dose curve; as a rule, active = well fitted curve in the direction sought with a large enough effect; inconclusive = small, poorly fitted or top-dose-only effect, or another doubt; inactive = no such curve, though single readings can be large; an effect the other way counts as inactive or inconclusive. % is scaled to controls: 0 for no effect and ±100 for the full control effect.

SMILES | RORgamma inh | Gal4-VP16 FLuc | IL1B secr inh | ELG1 DNA repair | DT40 TDP1 no CPT | TDP1 cell CPT
c1ccc(CSc2ccc(-c3cccnc3)nn2)cc1 | 35% | -17% | -28 | u | u | -23%
Cc1cc(C)c2c(c1)/C(=C/C(=O)c1ccc(Br)s1)C(=O)N2 | 18% | 8% | -106* | u | 3.7µM* | 4.6µM*
CCCN1CCN(c2cc3c(cc2F)c(=O)c(S(=O)(=O)c2ccc(CC)cc2)cn3CC)CC1 | x | x | x | x | 21µM* | u
CCn1nc2cc(C(=O)NCC34CC5CC(CC(C5)C3)C4)ccc2c1OC | 7.1µM* | u | 0 | 5% | u | u
Cc1ccc2cc(CN(Cc3ccc4c(c3)OCO4)Cc3nnnn3Cc3ccco3)c(=O)[nH]c2c1 | -20% | 14% | -53* | u | u | 16µM*
O=C(NCc1ccccc1)C(c1ccccc1)n1c(=O)c(-c2ccco2)nc2ccccc21 (stereo not drawn) | x | x | -19 | x | 21µM* | u
CC1C/C(=N/N=C2/NC(=O)CS2)CC(C)(C)C1 (stereo not drawn) | 2.2µM* | 5µM* | 7 | 1% | -2% | -23%
Cc1ccc(CNC(=O)c2cnc3ccccc3n2)cc1 | 38% | 22% | 8 | 4% | -24% | -26%
O=C(COC(=O)c1nc(Cl)c(Cl)c(Cl)c1Cl)NCc1ccccc1 | x | x | -89* | u | -16% | u
Cc1cc(Cl)c(OCCOCCN2CCNCC2)c(Cl)c1 | x | x | -23 | x | 12µM* | u
CC1=C(n2nnc([N+](=O)[O-])n2)C(c2cccnc2)C(C#N)=C(N)O1 (stereo not drawn) | u | u | u | -17% | u | 9.2µM*
COc1ccc(-c2ccc(C(=O)NCc3ccc(F)c(F)c3)c3occc23)c(C)c1 | x | x | -59* | x | u | u
C[C@@H]1CCCCO[C@H](CN(C)Cc2ccc(Cl)c(Cl)c2)[C@H](C)CN([C@@H](C)CO)C(=O)c2cc(NC(=O)Nc3ccc(F)cc3)ccc2O1 | x | x | u | x | 5.8µM* | 9.2µM*
CCN(c1ccccc1)S(=O)(=O)c1ccc(Cl)c(C(=O)N(CC2CCCO2)C2CCS(=O)(=O)C2)c1 (stereo not drawn) | 31% | -2% | -11 | 0% | 21µM* | u
COc1ccc2c(C)c(CC(=O)NCc3ccccc3Cl)c(=O)oc2c1OC | x | x | x | x | -5% | -14%
O=C(Nc1cccc(S(=O)(=O)Nc2ccccc2Cl)c1)c1ccc(N2CCCC2)c([N+](=O)[O-])c1 | u | -9% | 2 | -23% | -22% | -2%
CCC(=O)Nc1cc(Cl)ccc1N1CCN(C(=O)CC)CC1 | 0% | 1% | -11 | u | u | -26%
O=C1C(=O)c2ccccc2C(O)=C1c1ccccc1F | -19% | 1.3µM* | 0 | -12% | u | -24%
COc1ccc(Cn2cc(C(=O)c3ccccc3)c(=O)c3cc(OC)ccc32)cc1 | 0% | -2% | -12 | u | -10% | 3%
CCOc1ccc(S(=O)(=O)N2CCCCC2)cc1NC(=O)c1c(CC)noc1C | x | x | -16 | u | -24% | -23%
Cc1ncc2c(c1CNC(=O)/C=C/c1cccs1)CCN(C(=O)c1c(C)noc1C)C2 | x | x | x | x | -13% | 16%[9.04 µM]
Cc1noc(C)c1NC(=O)Nc1cccc2c1O[C@@H](CN(C)Cc1ccc3c(c1)OCO3)[C@@H](C)CN([C@H](C)CO)C2=O | x | x | u | u | -8% | -18%
CCOC(=O)C1CCN(C(=O)C(C)N(c2ccc(Oc3ccccc3)cc2)S(C)(=O)=O)CC1 (stereo not drawn) | -91% | 20µM* | 12 | -7% | 9.2µM* | 12µM*
CCn1c(C)nc2cc(C(=O)NNC(=S)Nc3ccccc3Cl)ccc21 | 11µM* | 20µM* | 0 | u | -10% | -24%
COc1ccc(C)cc1Nc1ncnc2c1c(-c1ccccc1)cn2-c1ccc(C)cc1 | x | x | x | x | -22% | 1%
SMILES | RORgamma inh | Gal4-VP16 FLuc | IL1B secr inh | ELG1 DNA repair | DT40 TDP1 no CPT | TDP1 cell CPT
Cc1cccc2nnc(-c3ccccc3)n12 | x | x | 7 | x | 11% | 7%
O=C(NCc1ccc(C(F)(F)F)cc1)C12CN(Cc3ccccc3)CC1C(c1cccc([N+](=O)[O-])c1)=NO2 (stereo not drawn) | 26% | 1% | -16 | 1% | 16µM* | -103%
CC(Sc1n[nH]c(N)n1)C(=O)NC1CCCCC1C (stereo not drawn) | 1% | -5% | 10 | -3% | 9% | -15%
C=CCOc1ccc(/C=C/C(=O)OCc2csc(CC(=O)Nc3ccccc3C)n2)cc1 | x | x | 5 | 6% | -2% | 3%
CCCCCCC1CCC(C(=O)Nn2c(C)nc3ccccc3c2=O)CC1 (stereo not drawn) | u | -1% | 24 | 7% | 18µM* | u
S=C1NCCc2ccc(Cl)cc2C1c1ccccc1Cl (stereo not drawn) | 5µM* | 3.5µM* | -1 | -4% | u | u
CCN1CCN(C(=O)c2ccc3c(c2)N(Cc2ccccc2F)C(=O)c2ccccc2S3=O)CC1 (stereo not drawn) | x | x | x | x | u | -2%
COc1ccccc1Nc1nn2c(=O)c3ccc(C(=O)NCCC4=CCCCC4)cc3nc2s1 | x | x | x | x | 3.3µM* | 1.5µM*
CCCCN(C=O)c1c(CC)nc2ccc(C(=O)NCCN(C)C)cn12 | x | x | -9 | x | -5% | -16%
O=C(Nc1ccccc1F)c1csc(COCCO)n1 | x | x | -2 | x | 4% | -21%
COc1ccc(Cn2cc(C(=O)O)c(=O)c3ccccc32)cc1 | -13% | -9% | 17 | 5% | 23µM* | u
O=[N+]([O-])c1cccc(C2NCC(c3ccccc3Cl)c3c2[nH]c2ccccc32)c1 (stereo not drawn) | 14% | 3% | -63* | u | u | u
C/C(N)=C(/C#N)C(=O)COC(=O)CCSc1ccccc1Cl | 11µM* | u | 23 | 0% | u | -3%
Nc1[nH]c(C(=O)c2ccccc2)c(-c2ccccc2C(F)(F)F)c1C(=O)NCc1ccc(F)cc1 | x | x | 53 | x | -20% | 0%
O=C(N/N=C/c1ccc([N+](=O)[O-])s1)c1ccncc1 | 4.5µM* | 4.5µM* | -98* | u | 6.5µM* | 6.5µM*
CN1CCN(c2ncnc3c2cnn3-c2cccc(Cl)c2)CC1 | x | x | x | x | 16µM* | 16µM*
Cc1cc(C)nc(SCC(=O)Nc2ccc(S(=O)(=O)Nc3ncccn3)cc2)n1 | 1% | u | 9 | -8% | -4% | -3%
CCC(=O)N1CCc2cc(Br)cc(S(=O)(=O)N3CCCC(C(=O)Nc4ccc(C(C)C)cc4)C3)c21 (stereo not drawn) | x | x | x | x | u | -26%
